Data on 30 compounds can be found in PubChem BioAssay AID1745857 (National Center for Advancing Translational Sciences (NCATS), 2022).

Hit rate of the full screen: of about 120,000 compounds, about 370 (0.31%) were called active. Where a call stands in place of a potency, no number is given. Inconclusive results (about 4%) are left out. The call rests on the fitted dose curve. The full list was thinned out, with actives kept by preference.
Potency means the concentration at half of the fitted maximal effect.

A short description of this experiment: Primary qHTS Assay for Foot and Mouth Disease Virus Antivirals against NCGC Sytravon and CBC Compound Libraries: Renilla Luciferase Signal. Further: nearly all actives have a fitted effect of over 55% in size. The following applies: FMDV replicon cells; series mostly up to 57.5 µM. (In general: In qHTS, concentration-response curves come from the screen itself.)
For `Cc1nn(Cc2ccc(F)cc2)c(C)c1NC(=O)c1noc2c1CCc1ccccc1-2`, the Potency entry is “inactive”.

For `CCCCS(=O)C1CCCCC1OC(=O)c1ccccc1` (stereo not given), the Potency entry is “inactive”.

As for `COc1ccc(C)cc1NC(=O)c1ccc2c(c1)NC(=O)CS2`, the Potency result is “inactive”.

`COC(=O)c1ccc(Cl)cc1NC(=O)Cn1c(=O)n(Cc2ccc(F)cc2)c(=O)c2ccccc21`: the Potency entry is “inactive”. Consider `CC(C)(C)c1ccc2c(c1)OCCOCCOCCOc1ccc(C(C)(C)C)cc1OCCOCCOCCO2`, for which the Potency was 25.1 µM (active).

For `CCC(C)NC(=O)COc1ccc2c(C)cc(=O)oc2c1` (stereo not given), the Potency entry is “inactive”. As for `CCCCn1c(=O)[nH]c(=O)c2c1nc(CSc1nnc(-c3ccco3)n1C)n2CC`, the entry is “inactive”. As for `CCOc1ccccc1OCC(=O)Nc1cccc2ncccc12`, the figure is 8.91 µM (active); as for `C[C@@H](C(=O)N1CCN(c2ccccc2)CC1)n1cnc2ccccc2c1=O`, “inactive”; as for `Cc1ccc(NS(=O)(=O)c2c(C)[nH]c(C)c2C(=O)N2CCCCC2)c(C)c1`, “inactive”. As for `CC(/C=N/NC(=O)c1ccc(C)cc1)=C\c1ccccc1`, the entry is “inactive”. `Cc1cc(C)cc(Nc2nc(NCc3ccco3)nc3c2cnn3-c2ccccc2)c1`: the Potency entry is “inactive”. The value for `COc1ccc(C2CC(=O)Nc3c2c(=O)nc2c(C)cccn32)cc1OC` (stereo not given) was “inactive”; that for `CCCCn1c(=O)[nH]c(=O)c2c1nc(CSc1n[nH]c(C)n1)n2CC` was “inactive”; that for `O=C(CCc1ncc(-c2ccc(F)cc2)o1)NCC(c1ccccc1)N1CCCC1` (stereo not given) was “inactive”. Turning to `Cc1cccc(NC(=O)c2cccc3ncccc23)c1`, the Potency result is “inactive”. For `O=C(OC1CCCCC1=O)c1ccc(Cl)c(Cl)c1` (stereo not given), the Potency entry was “inactive”. The value for `O=C(NCCOc1ccccc1F)c1n[nH]c(=O)c2ccccc12` was “inactive”; that for `O=C(NCc1cccnc1)C(=O)NCC(c1cccnc1)N1CCN(c2ccccc2)CC1` (stereo not given) was “inactive”.

Turning to `CCCn1nc(C(=O)Nc2ncc(Cc3ccc(F)cc3)s2)ccc1=O`, the Potency is 25.1 µM (active). As for `O=C(Cc1cnc(-c2ccccc2F)s1)Nc1nccs1`, the entry is “inactive”; as for `Cc1c(-c2ccccc2)oc2c(C(=O)OCC(=O)C(C)(C)C)cccc2c1=O`, “inactive”.

On to `O=C(O)c1ccc(CNCc2ccco2)cc1`, for which the Potency result is “inactive”.

For the compound `Cc1cccc(OCCn2cc(S(=O)(=O)N3CCCC3)ccc2=O)c1`, the Potency entry was “inactive”. The value for `COc1ccc(CSc2nnc(C3CC3)n2C2CC2)cc1F` was “inactive”; that for `CCCC(=O)Nc1nc2ccc(CCC(=O)NCc3cc(Br)ccc3OC)cc2s1` was “inactive”; that for `CC1CCN(S(=O)(=O)c2ccc3oc(=O)ccc3c2)CC1` was “inactive”. As for `CN1CC[C@H](c2c(O)cc(O)c3c(=O)cc(-c4ccccc4Cl)oc23)[C@H](O)C1`, the figure is 1 µM (active). The value for `Cc1ccc(CCC(=O)Nc2ccc(C)c(C)c2)s1` was “inactive”; that for `Brc1ccc(/C=N/Nc2nc3ccccc3c3ccccc23)cc1` was “inactive”.
